Assay results reported in PubChem BioAssay (EPA / NIEHS).
Records with an inconclusive call do not appear. The source made the active and inactive calls. How the source made its calls, unless noted: active means hit-call score of the fitted dose curve at least 0.9, where 1 is the maximum; inactive means score below 0.9.

read-out: Interleukin-8 (IL8), CXCL8 (gene 3576); test: BSK_3C_IL8: BioMAP Diversity Plus: 3C Assay for Interleukin-8 (IL8) Biomarker Activity (AID 2283020); conditions: primary human endothelial cells (HUVEC); actives raise or lower the signal
Procedure, shortened: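 ELISA read-out of IL-8 from human umbilical vein endothelium, measured 24 h after chemical dosing. Activity is expressed relative to DMSO negative control, with both increases and decreases fitted.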

| SMILES | outcome | AC50 |
| --- | --- | --- |
| C[C@]12CC[C@@H](O)C[C@@H]1CC[C@@H]1[C@@H]2CC[C@]2(C)C(=O)CC[C@@H]12 | inactive |  |
| CC(C=O)Cc1ccc2c(c1)OCO2 (stereo unspecified) | inactive |  |
| C#CCOC(=O)/C=C(C)/C=C/CC(C)CCCC(C)C (stereo unspecified) |  | 0.0524 µM (active) |
| Nc1ccc(N)cc1 | inactive |  |
| COCC(=O)N(c1c(C)cccc1C)[C@H](C)C(=O)OC | inactive |  |
| O=C(O)C1(c2ccc3c(c2)OC[C@H](Cc2ccc(-c4ccccc4)cc2)[C@H]3O)CCCC1 |  | 29.9 µM (active) |
| CCOP(=O)(OCC)SCCSCC | inactive |  |
| NC(=O)CCl | inactive |  |
| Oc1c(Br)cc(Br)cc1Br | inactive |  |
| CC(C)(C)c1cc([N+](=O)[O-])cc(C(C)(C)C)c1O | inactive |  |
| OC(Cc1ccccc1Cl)(Cn1cncn1)C1(Cl)CC1 (stereo unspecified) | inactive |  |
| Cc1c([N+](=O)[O-])c(C)c([N+](=O)[O-])c(C(C)(C)C)c1[N+](=O)[O-] | inactive |  |
| C=CC(Cl)CCl (stereo unspecified) | inactive |  |
| CCCCN(CCCC)C(=S)[S-].CCCCN(CCCC)C(=S)[S-].[Ni+2] | inactive |  |
| COc1ccccc1N | inactive |  |
| CC(C)=CC1C(C(=O)OCc2cccc(Oc3ccccc3)c2)C1(C)C (stereo unspecified) | inactive |  |
| Nc1c(Oc2ccccc2)cc(O)c2c1C(=O)c1ccccc1C2=O | inactive |  |
| Cc1ccc2nc3sc(=O)sc3nc2c1 |  | 5 µM (active) |

read-out: Monokine induced gamma interferon (MIG), CXCL9 (gene 4283); test: BSK_3C_MIG: BioMAP Diversity Plus: 3C Assay for Monokine induced gamma interferon (MIG) Biomarker Activity (AID 2283021); conditions: primary human endothelial cells (HUVEC); actives raise or lower the signal
Procedure, shortened: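 Read-out is ELISA detection of MIG on human umbilical vein endothelial cells, taken 24 h after dosing. Gain or loss of signal was scored relative to DMSO controls using bidirectional curve fitting.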

| SMILES | outcome |
| --- | --- |
| C#CCOC(=O)/C=C(C)/C=C/CC(C)CCCC(C)C (stereo unspecified) | inactive |
| COCC(=O)N(c1c(C)cccc1C)[C@H](C)C(=O)OC | inactive |
| CCOP(=O)(OCC)SCCSCC | inactive |
| NC(=O)CCl | inactive |
| CC(C)(C)c1cc([N+](=O)[O-])cc(C(C)(C)C)c1O | inactive |
| C=CC(Cl)CCl (stereo unspecified) | inactive |
| CCCCN(CCCC)C(=S)[S-].CCCCN(CCCC)C(=S)[S-].[Ni+2] | inactive |
| CC(C)=CC1C(C(=O)OCc2cccc(Oc3ccccc3)c2)C1(C)C (stereo unspecified) | inactive |
| Nc1c(Oc2ccccc2)cc(O)c2c1C(=O)c1ccccc1C2=O | inactive |

target: human Vitamin D Receptor (VDR), VDR (gene 7421) (UniProt P11473); test: ATG_VDR_TRANS: Attagene TRANS-FACTORIAL HepG2 Assay for human Vitamin D Receptor (VDR) (AID 2283022; active means hit-call score of the fitted dose curve at least 0.9, where 1 is the maximum); conditions: not given
Procedure, shortened: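 HepG2 cells were transiently transfected with multiple GAL4-UAS reporter units, so signal reflects exogenous chimeric receptor-Gal4 activity. After 24 h compound exposure, reporter mRNA was measured by RT-PCR, fluorescent labelling and capillary electrophoresis, fitted for gain of signal versus DMSO.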

Chain of human Vitamin D Receptor (VDR), VDR (gene 7421) (P11473 whole entry, looked up, the tested form may be a part): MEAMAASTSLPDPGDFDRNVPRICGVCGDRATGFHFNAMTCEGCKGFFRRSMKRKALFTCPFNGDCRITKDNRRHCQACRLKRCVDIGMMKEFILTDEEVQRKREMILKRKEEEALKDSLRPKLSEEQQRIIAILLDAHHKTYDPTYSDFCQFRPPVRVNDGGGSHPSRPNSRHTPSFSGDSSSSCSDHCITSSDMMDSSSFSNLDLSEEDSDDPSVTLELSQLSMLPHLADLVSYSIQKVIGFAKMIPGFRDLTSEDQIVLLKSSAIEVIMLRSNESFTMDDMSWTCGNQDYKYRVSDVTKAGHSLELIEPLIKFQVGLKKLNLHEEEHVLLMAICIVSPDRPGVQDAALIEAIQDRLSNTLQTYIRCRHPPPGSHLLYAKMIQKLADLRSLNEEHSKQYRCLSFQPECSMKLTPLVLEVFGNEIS

| SMILES | outcome |
| --- | --- |
| CN(C)c1ccc(N=O)cc1 | inactive |
| CC(C)CC(C)(c1ccc(O)cc1)c1ccc(O)cc1 | inactive |
| C[C@]12CC[C@@H](O)C[C@@H]1CC[C@@H]1[C@@H]2CC[C@]2(C)C(=O)CC[C@@H]12 | inactive |
| CC(C=O)Cc1ccc2c(c1)OCO2 (stereo unspecified) | inactive |
| C#CCOC(=O)/C=C(C)/C=C/CC(C)CCCC(C)C (stereo unspecified) | inactive |
| Nc1ccc(N)cc1 | inactive |
| CC(C)(c1ccc(O)c(-c2ccccc2)c1)c1ccc(O)c(-c2ccccc2)c1 | inactive |
| O=C(O)C1(c2ccc3c(c2)OC[C@H](Cc2ccc(-c4ccccc4)cc2)[C@H]3O)CCCC1 | inactive |
| CC(C)[C@@H](Nc1ccc(C(F)(F)F)cc1Cl)C(=O)OC(C#N)c1cccc(Oc2ccccc2)c1 (stereo partly specified) | inactive |
| O=C(Nc1ccc(Br)cc1)c1cc(Br)cc(Br)c1O | inactive |
| CCNc1nc(NCC)nc(SC)n1 | inactive |
| NC(=O)CCl | inactive |
| O=S1(=O)OC(c2cc(Br)c(O)c(Br)c2)(c2cc(Br)c(O)c(Br)c2)c2ccccc21 | inactive |
| O=C1c2ccccc2C(=O)C1C(=O)C(c1ccccc1)c1ccc(Cl)cc1 (stereo unspecified) | inactive |
| CC(C)(C)c1cc([N+](=O)[O-])cc(C(C)(C)C)c1O | inactive |
| Brc1c(Br)c(Br)c(Oc2c(Br)c(Br)c(Br)c(Br)c2Br)c(Br)c1Br | inactive |
| OC(Cc1ccccc1Cl)(Cn1cncn1)C1(Cl)CC1 (stereo unspecified) | inactive |
| C=CC(Cl)CCl (stereo unspecified) | inactive |
| COC(F)(C(F)(F)C(F)(F)F)C(F)(C(F)(F)F)C(F)(F)F (stereo unspecified) | inactive |
| CCCCN(CCCC)C(=S)[S-].CCCCN(CCCC)C(=S)[S-].[Ni+2] | inactive |
| CCCCCCCCCCCCCl | inactive |
| Cc1cc(-c2cc(C)c(N)c(C)c2)cc(C)c1N | inactive |
| CC(C)=CC1C(C(=O)OCc2cccc(Oc3ccccc3)c2)C1(C)C (stereo unspecified) | inactive |
| Nc1c(Oc2ccccc2)cc(O)c2c1C(=O)c1ccccc1C2=O | inactive |
| CN(C1CCCCC1)C1CCCCC1 | inactive |
| C=CCCl | inactive |

read-out: not listed separately; test: BSK_3C_SRB: Viability Assessment in the BioMAP Diversity Plus: 3C Assay (AID 2283023); conditions: primary human endothelial cells (HUVEC);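 further: fitted both ways against DMSO so a hit may be signal rise or drop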
Procedure, shortened: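 Primary human umbilical vein endothelial cells in the 3C system were read 24 h after compound dosing. Total protein was stained with 0.1% sulforhodamine B after 10% TCA fixation and read at 560 nm, with bidirectional fitting against DMSO as baseline.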

| SMILES | outcome | AC50 |
| --- | --- | --- |
| C[C@]12CC[C@@H](O)C[C@@H]1CC[C@@H]1[C@@H]2CC[C@]2(C)C(=O)CC[C@@H]12 | inactive |  |
| CC(C=O)Cc1ccc2c(c1)OCO2 (stereo unspecified) | inactive |  |
| C#CCOC(=O)/C=C(C)/C=C/CC(C)CCCC(C)C (stereo unspecified) |  | 32.1 µM (active) |
| Nc1ccc(N)cc1 | inactive |  |
| COCC(=O)N(c1c(C)cccc1C)[C@H](C)C(=O)OC | inactive |  |
| O=C(O)C1(c2ccc3c(c2)OC[C@H](Cc2ccc(-c4ccccc4)cc2)[C@H]3O)CCCC1 |  | 28 µM (active) |
| CCOP(=O)(OCC)SCCSCC | inactive |  |
| NC(=O)CCl | inactive |  |
| Oc1c(Br)cc(Br)cc1Br |  | 35.5 µM (active) |
| CC(C)(C)c1cc([N+](=O)[O-])cc(C(C)(C)C)c1O |  | 0.815 µM (active) |
| OC(Cc1ccccc1Cl)(Cn1cncn1)C1(Cl)CC1 (stereo unspecified) | inactive |  |
| Cc1c([N+](=O)[O-])c(C)c([N+](=O)[O-])c(C(C)(C)C)c1[N+](=O)[O-] |  | 20 µM (active) |
| C=CC(Cl)CCl (stereo unspecified) | inactive |  |
| CCCCN(CCCC)C(=S)[S-].CCCCN(CCCC)C(=S)[S-].[Ni+2] | inactive |  |
| COc1ccccc1N | inactive |  |
| CC(C)=CC1C(C(=O)OCc2cccc(Oc3ccccc3)c2)C1(C)C (stereo unspecified) |  | 26.7 µM (active) |
| Nc1c(Oc2ccccc2)cc(O)c2c1C(=O)c1ccccc1C2=O | inactive |  |
| Cc1ccc2nc3sc(=O)sc3nc2c1 |  | 6.71 µM (active) |
